Among all 310,000 compounds or so, about 14,000 (4.5%) showed an effect of 50% or more. Effects have a minus sign here. Many of the other results were omitted from the sample, so strong results are more common in it than they were.
target: human ether-à-go-go-related gene (hERG) potassium channel (human, UniProt Q12809); assay: primary screen, population patch clamp on CHO cells stably expressing hERG; higher = less effect of the substance
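Also: peak tail current of the secondary pulse compared with the same well before compound.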

Sequence of human ether-à-go-go-related gene (hERG) potassium channel (Q12809 whole entry, looked up): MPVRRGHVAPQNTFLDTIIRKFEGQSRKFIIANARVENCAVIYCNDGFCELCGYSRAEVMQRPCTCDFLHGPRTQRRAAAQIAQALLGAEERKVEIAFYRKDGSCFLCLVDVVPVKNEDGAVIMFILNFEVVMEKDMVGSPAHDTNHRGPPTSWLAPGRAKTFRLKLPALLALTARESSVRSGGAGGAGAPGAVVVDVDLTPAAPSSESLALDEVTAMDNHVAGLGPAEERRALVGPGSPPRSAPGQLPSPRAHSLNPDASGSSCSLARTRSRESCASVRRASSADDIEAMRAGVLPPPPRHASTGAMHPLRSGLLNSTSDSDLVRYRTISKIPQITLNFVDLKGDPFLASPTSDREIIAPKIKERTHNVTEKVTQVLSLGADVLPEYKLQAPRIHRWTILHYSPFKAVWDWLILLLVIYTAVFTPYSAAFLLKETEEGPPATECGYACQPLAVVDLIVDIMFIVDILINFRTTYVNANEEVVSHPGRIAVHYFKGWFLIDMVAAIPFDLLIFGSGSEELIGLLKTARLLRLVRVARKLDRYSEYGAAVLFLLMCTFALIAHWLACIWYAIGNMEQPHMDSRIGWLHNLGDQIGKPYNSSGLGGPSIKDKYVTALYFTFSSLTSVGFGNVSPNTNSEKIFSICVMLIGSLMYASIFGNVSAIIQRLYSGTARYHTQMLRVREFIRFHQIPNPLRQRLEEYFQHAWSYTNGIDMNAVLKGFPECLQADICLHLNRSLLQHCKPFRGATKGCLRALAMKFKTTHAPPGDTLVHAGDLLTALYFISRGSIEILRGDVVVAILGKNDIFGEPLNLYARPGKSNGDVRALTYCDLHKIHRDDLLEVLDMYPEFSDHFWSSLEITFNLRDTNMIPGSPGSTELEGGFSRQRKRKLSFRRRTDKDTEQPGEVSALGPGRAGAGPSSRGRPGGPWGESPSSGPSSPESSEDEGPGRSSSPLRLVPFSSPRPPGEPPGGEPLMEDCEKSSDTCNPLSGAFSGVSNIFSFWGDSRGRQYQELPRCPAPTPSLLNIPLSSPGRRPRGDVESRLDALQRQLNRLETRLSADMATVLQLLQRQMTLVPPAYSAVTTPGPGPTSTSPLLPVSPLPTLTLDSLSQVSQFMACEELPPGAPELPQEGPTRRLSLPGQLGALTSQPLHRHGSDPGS

Structure (SMILES) | hERG current change (%, negative = inhibition) at 10uM [%]
COc1ccc(C2CC(c3ccccc3)=NN2S(=O)(=O)c2ccccc2)cc1 (stereo not shown) | 14.8
N#C/C(=C/c1ccc(-c2ccccc2[N+](=O)[O-])o1)C(=O)NCCN1CCCCC1 | -69.1
CSc1ccc(/C=N\Nc2nncn2N)cc1.Cl | 10.9
O=C(CN1C(=O)NC2(CCCc3ccccc32)C1=O)N1CCN(C(=O)c2ccco2)CC1 (stereo not shown) | -34.3
Cc1ccc(S(=O)(=O)CCC(=O)N2CCN(c3ccc(Cl)cc3)CC2)cc1 | -23.8
O=C(NNC(=S)Nc1ccc(Cl)c(Cl)c1)c1cccc([N+](=O)[O-])c1 | 36
S=C(NCCCN1CCOCC1)Nc1ccc(-c2nc3ccccc3[nH]2)cc1 | -11.7
Cc1ccc2sc(N(CCN(C)C)C(=O)/C=C/c3cccs3)nc2c1C.Cl | 11.8
O=C(O)C(=O)O.O=C(c1ccco1)N1CCN(Cc2cccc([N+](=O)[O-])c2)CC1 | -20.3
CN1CCN(C(c2cc3cc4c(cc3[nH]c2=O)OCCO4)c2nnnn2C2CCCC2)CC1 (stereo not shown) | -9.91
O=C1CC2(CCN(C(=O)C(=O)c3c[nH]c4ccccc34)CC2)Oc2ccccc21 | -55.3
CCC(=O)c1ccccc1OCCN1CCN(Cc2ccccc2)CC1.O=C(O)C(=O)O | -59.1
O=C(CN1CCC(n2nnc3cc(C(F)(F)F)ccc32)CC1)Nc1ccc2c(c1)OCCO2 | -36.5
C(=C\c1ccccc1)/CSc1nnc(-c2ccccc2)n1Cc1ccco1 | -74.7
NC(=O)C1CCN(CC(=O)NC(=O)NC2CCCC2)CC1 | 9.34
Cc1ccc(NC(=O)c2nc(C)n(-c3ccc([N+](=O)[O-])cc3)n2)cc1 | -32.2
COc1cc(OC)cc(C(=O)OCC(=O)NCc2ccc3c(c2)OCO3)c1 | 12.9
CC(C)N1CCN(Cc2cccc(-n3cccn3)c2)CC1CCO (stereo not shown) | -12.3
Cl.O=C(CCCN1CCc2[nH]c3ccc(F)cc3c2C1)c1ccc(F)cc1 | -70.4
Cc1cc(CNC(=O)c2cccc([N+](=O)[O-])c2)c2ccccc2n1 | 6.72
Cc1sc(NC(=O)c2ccco2)c(C(c2ccc(F)cc2)N2CCN(C)CC2)c1C (stereo not shown) | -68.1
O=C(NCCC1=CCCCC1)C1CCN(Cc2cnn(-c3ccccc3)c2-n2cccc2)CC1 | -51.8

Structure (SMILES) | hERG current change (%, negative = inhibition) at 10uM [%]
CC1CCN(CCCCOc2ccccc2-c2ccccc2)CC1.O=C(O)C(=O)O | -72.6
O=C(O)CCC(=O)NNc1nc(-c2ccccc2)c2cc(Cl)ccc2n1 | 14.4
CCOC(=O)C1CCN(C2CCN(Cc3nc(-c4ccccc4)no3)CC2)CC1 | -71.5
OCC(Cc1ccccc1)Nc1c2ccccc2nc2ccccc12 (stereo not shown) | -71.2
CC1CCCN(C(=O)C2CCC(CNc3c(N4CCCCC4)c(=O)c3=O)CC2)C1 (stereo not shown) | -8.22
Cc1ccc(-n2nnnc2-c2ccco2)cc1 | -2.37
CCCCOP(=O)(c1ccc(N(C)C)cc1)C(O)c1ccc(C(C)C)cc1 (stereo not shown) | -13
CCOC(=O)CSc1cc(C(F)(F)F)nc(-c2ccccn2)n1 | -31.5
Cc1ccc(C2C=C(c3ccccc3)Nc3ncnn32)cc1 (stereo not shown) | -64.7
O=C(COC(=O)c1ccc(Cl)c(S(=O)(=O)N2CCCC2)c1)NCc1cccs1 | -39.8
CCOC(=O)c1cnc2ccc(OCC)cc2c1N1CCN(c2ccccc2OC)CC1 | -5.78
Cc1noc(C)c1CSCC(=O)Nc1cc(Cl)ccc1N1CCCCC1 | 1.96
Cc1ccc(N2CC(C(=O)NCc3n[nH]c(=O)c4ccccc34)CC2=O)cc1 (stereo not shown) | -23.8
Cc1ccc(C(=O)N2CCCN(c3nc4cc5c(cc4cc3C#N)OCO5)CC2)cc1 | -0.619
O=C1COc2ccc(NC(=O)c3ccccc3C(=O)O)cc2N1 | 21.6
Cc1ccc(C(=O)COC(=O)CNC(=O)C(c2ccccc2)c2ccccc2)cc1[N+](=O)[O-] | 4.33
CCN=C1S/C(=C\c2cn(C(C)=O)nc2-c2ccccc2)C(=O)N1CC | 8.23
CC[C@H]1C2C[C@H]3[C@@H]4N(C)c5ccccc5C45C[C@H](C2[C@H]5O)N3[C@@H]1O (stereo partly shown) | -43.8
CC(C)CN1CCN(Cc2c(F)cccc2Cl)CC1CCO (stereo not shown) | -10.4
CCN(CC)CCN(C(=O)c1ccc(C(=O)c2ccccc2)cc1)c1nc2ccc(OC)cc2s1.Cl | -45.9
CS(=O)(=O)Nc1ccc(C(=O)NCc2ccccn2)cc1 | 0.863
C=CCNC(=O)CC(=O)N/N=C/c1ccc(F)cc1 | -3.54

Structure (SMILES) | hERG current change (%, negative = inhibition) at 10uM [%]
NC(=S)Nc1ncc(C(F)(F)F)cc1Cl | 12.2
COC(=O)c1cc(C(=O)N2CCN(c3ccccc3OC)CC2)cc([N+](=O)[O-])c1 | -34.7
COc1ccc(-n2nc(C(=O)NCC(=O)N3CCN(c4ccccn4)CC3)c3ccccc3c2=O)cc1 | -34.3
CN1CCN(C(=O)CSc2nc(-c3ccco3)cc(C(F)(F)F)n2)CC1 | 15.3
O=C(NNC(=O)C1CCN(c2ncccn2)CC1)c1ccc(Cl)cc1 | 0.113
Cc1noc(C)c1COc1ccccc1C(=O)NCCc1ccc(Cl)cc1 | -20.8
CCOc1cccc(CNCCNC(=O)c2nonc2N)c1.Cl | -7.85
O=C(Nc1c2c(nn1-c1ccccc1)CS(=O)(=O)C2)c1ccco1 | -9.21
CCn1ccnc1CN1CCCC(C(=O)c2cc(Cl)ccc2OC)C1 (stereo not shown) | -73.3
O=C(Cn1cc(C(=O)COc2ccccc2)c2ccccc21)NCc1ccco1 | -0.105
CCN1CCN(c2nc(Nc3cccc(F)c3)nc(N)c2[N+](=O)[O-])CC1 | -62.6
C=COCCn1c(-c2nonc2N)nc2ccccc21 | -3.07
Cc1cccc(N2CCN(CC(O)COCc3cccs3)CC2)c1C (stereo not shown) | -70.8
Cc1cccc(C)c1OCc1cc(C(=O)N2CCN(c3ccccc3)CC2C)no1 (stereo not shown) | 7.3
NC(=O)C1CCN(C(=O)c2cc3c(s2)CCCCC3)CC1 | -6.51
NC(=O)C1CC(=O)N(c2ccc(OCc3ccc([N+](=O)[O-])cc3)cc2)C1 (stereo not shown) | -30.8
O=C1C2CC=CCC2C(=O)N1CNc1ccccc1 (stereo not shown) | 14.7
O=C(CNC(=O)c1ccc(Br)o1)NNC(=O)c1ccccc1O | -2.55
CCN(c1cccc(C)c1)S(=O)(=O)c1c(C)[nH]c(C)c1C(=O)N1CCCCC1 | 5.45
COc1ccc(CCNS(=O)(=O)c2cc(/C=C/C(=O)O)ccc2C)cc1OC | 8.58
COc1ccccc1C1CC(c2ccc(NS(C)(=O)=O)cc2)=NN1S(=O)(=O)c1ccccc1 (stereo not shown) | -69.6
O=C(CCCn1ncn2c(cc3occc32)c1=O)N1CCc2ccccc2C1 | -63

Structure (SMILES) | hERG current change (%, negative = inhibition) at 10uM [%]
Clc1cccc(-c2nc(NCCCN3CCOCC3)c3ccccc3n2)c1 | -10.1
O=C(CSc1nnc2scc(-c3ccccc3)n12)Nc1nsc(-c2ccccc2)n1 | -40.1
Cc1nnc2c(N3CCN(C(=O)c4ccco4)CC3)nc3ccccc3n12 | -33.1
CS(=O)(=O)c1ccc(C(=O)NC2CCCCC2)cc1 | 12.1
O=C(NCC(=O)N1CCC2(CC1)NCCc1[nH]cnc12)c1cccc(Cl)c1 | 12.5
O=C(NCCCl)Nc1cc([N+](=O)[O-])ccc1Cl | 16.9
Cc1cccc(NC(=O)c2c(O)c3ccccc3n(C)c2=O)c1 | 25.8
N#Cc1ccc(CSc2nnc(-c3cccs3)n2-c2ccccc2)cc1 | -72.7
CCC(=O)N1CC2(c3ccccc3)CN(C(=O)CC)CC(c3ccccc3)(C1)C2=O | 5.6
C/C(=N\Nc1ncc(Cl)cc1Cl)c1ccc(C#N)cc1 | -4.88
CCCCn1nnc(NC(=O)c2ccc(-c3ccccc3[N+](=O)[O-])o2)n1 | -14.2
Cc1ccc(S(=O)(=O)N/N=C/c2cccs2)cc1 | 9.65
COc1ccc(/C=N/NC(=O)c2cccc(Br)c2)cc1Cn1cc(Cl)cn1 | 8.83
O=C(OCc1ccc([N+](=O)[O-])cc1)C1CC(=O)N(c2ccccc2)C1 (stereo not shown) | -69.1
CCc1cc2cc(C(=O)N3CCN(Cc4ccccc4)CC3)sc2s1 | -36.7
Nc1ccc(C(=O)N2CCN(S(=O)(=O)c3ccc(Cl)cc3)CC2)cc1[N+](=O)[O-] | -46.1
CCN(CC)CCn1c(=S)[nH]c2ccc(Br)cc2c1=O | -66.7
CCN(CC)C(=O)c1ccc2c(=O)n(CCOC)c(=S)[nH]c2c1 | -7.02
O=c1[nH]n2c(C(F)(F)F)cc(C3CC3)nc2c1N=Nc1ccccc1 | 12.2
